# Measurements: the supplement of paper PMC10646978
# ± gives the standard deviation.
# Experiments:
# Settings in all cases: modulator concentration 10 µM
# [1] = tested on: RAW-Dual (murine macrophage reporter line); experiment: NF-kB reporter (SEAP) activity fold change vs agonist alone; higher = enhanced NF-kB activity
# Summary of the method: (§1)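 Overnight stimulation with a PRR agonist followed pre-incubation for 1 hour at 37 °C with compound at 10 μM final. This was done in RAW-Dual murine macrophage reporter cells seeded at 50 000 per well in 384-well plates. NF-κB (SEAP, QUANTI-Blue absorbance at 620 nm) and IRF (Lucia luciferase, QUANTI-Luc luminescence) were read from the supernatant. Each reporter's fold change relative to the mean agonist-only control on the same plate was averaged over replicate plates.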
# [2] = tested on: RAW-Dual (murine macrophage reporter line); experiment: IRF reporter (Lucia luciferase) activity fold change vs agonist alone; higher = enhanced IRF activity
# Summary of the method: as §1
# [3] = tested on: RAW-Dual (murine macrophage reporter line); experiment: viability score (confluency relative to resting cells, overnight) (fraction); higher = more viable, active = viable (0.7 or more)
# Summary of the method: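 RAW-Dual macrophages in 384-well plates were exposed overnight to compound at 10 μM final. Confluency was imaged with IncuCyte, and two confluency masks were generated with IncuCyte software over all imaged wells. The viability score is confluency expressed relative to resting cells. Compounds were called viable if both masks exceeded 70% of resting cells.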
# [4] = agonist: CpG ODN 1826 0.5 ug/mL
compound,measurement,setting,value
O=C(c1ccc(Cl)cc1)N(c1ccccc1)C1C=CS(=O)(=O)C1 (stereo unspecified),NF-kB reporter,[1]; [4],0.99 ± 0.056
same,NF-kB reporter,[1]; agonist: LPS 0.1 ug/mL,0.83 ± 0.051
same,NF-kB reporter,[1]; agonist: MPLA […],0.823 ± 0.049
same,IRF reporter,[2]; agonist: 3'3'-cGAMP 10 ug/mL,0.814 ± 0.031
same,IRF reporter,[2]; agonist: LPS 0.1 ug/mL,1.1 ± 0.14
same,IRF reporter,[2]; agonist: MPLA […],1.08 ± 0.2
same,viability score,[3],0.981 (active)
CSc1nc2cc(Oc3cccc(Cl)c3Cl)c(Cl)cc2[nH]1,NF-kB reporter,[1]; [4],0.416 ± 0.14
same,NF-kB reporter,[1]; agonist: LPS 0.1 ug/mL,0.771 ± 0.084
same,NF-kB reporter,[1]; agonist: MPLA […],0.63 ± 0.037
same,IRF reporter,[2]; agonist: 3'3'-cGAMP 10 ug/mL,0.831 ± 0.025
same,IRF reporter,[2]; agonist: LPS 0.1 ug/mL,1.41 ± 0.26
same,IRF reporter,[2]; agonist: MPLA […],1.34 ± 0.21
same,viability score,[3],0.921 (active)
CCOC(=O)c1ccc2nc(NC(=O)c3ccco3)sc2c1,NF-kB reporter,[1]; [4],0.971 ± 0.079
same,NF-kB reporter,[1]; agonist: LPS 0.1 ug/mL,0.876 ± 0.064
same,NF-kB reporter,[1]; agonist: MPLA […],1.13 ± 0.14
same,IRF reporter,[2]; agonist: 3'3'-cGAMP 10 ug/mL,0.996 ± 0.051
same,IRF reporter,[2]; agonist: LPS 0.1 ug/mL,1.35 ± 0.19
same,IRF reporter,[2]; agonist: MPLA […],1.58 ± 0.3
same,viability score,[3],1.01 (active)
COC(=O)C1=C(C)NC(C)=C(C(=O)OCCN(C)Cc2ccccc2)C1c1cccc([N+](=O)[O-])c1.Cl (stereo unspecified),NF-kB reporter,[1]; [4],0.996 ± 0.055
same,NF-kB reporter,[1]; agonist: LPS 0.1 ug/mL,0.91 ± 0.074
same,NF-kB reporter,[1]; agonist: MPLA […],0.887 ± 0.047
same,IRF reporter,[2]; agonist: 3'3'-cGAMP 10 ug/mL,1.1 ± 0.052
same,IRF reporter,[2]; agonist: LPS 0.1 ug/mL,1.01 ± 0.16
same,IRF reporter,[2]; agonist: MPLA […],0.988 ± 0.29
same,viability score,[3],0.397 (inactive)
COC(C)(CNC(=O)c1cc2ccccc2[nH]1)c1ccccc1F (stereo unspecified),NF-kB reporter,[1]; [4],0.825 ± 0.035
same,NF-kB reporter,[1]; agonist: LPS 0.1 ug/mL,0.96 ± 0.081
same,NF-kB reporter,[1]; agonist: MPLA […],1.06 ± 0.057
same,IRF reporter,[2]; agonist: 3'3'-cGAMP 10 ug/mL,0.944 ± 0.063
same,IRF reporter,[2]; agonist: LPS 0.1 ug/mL,1.01 ± 0.17
same,IRF reporter,[2]; agonist: MPLA […],1.11 ± 0.22
same,viability score,[3],0.94 (active)
Clc1ccc(-c2nc(-c3ccc(I)cc3)[nH]c2-c2ccc(Cl)cc2)cc1,NF-kB reporter,[1]; [4],0.641 ± 0.049
same,NF-kB reporter,[1]; agonist: LPS 0.1 ug/mL,0.91 ± 0.1
same,NF-kB reporter,[1]; agonist: MPLA […],0.985 ± 0.1
same,IRF reporter,[2]; agonist: 3'3'-cGAMP 10 ug/mL,0.929 ± 0.082
same,IRF reporter,[2]; agonist: LPS 0.1 ug/mL,1.19 ± 0.24
same,IRF reporter,[2]; agonist: MPLA […],1.27 ± 0.3
same,viability score,[3],1.02 (active)
COc1ccc2ccccc2c1-c1nnc2ccc(C(F)(F)F)cn12,NF-kB reporter,[1]; [4],0.87 ± 0.1
same,NF-kB reporter,[1]; agonist: LPS 0.1 ug/mL,0.997 ± 0.056
same,NF-kB reporter,[1]; agonist: MPLA […],0.854 ± 0.089
same,IRF reporter,[2]; agonist: 3'3'-cGAMP 10 ug/mL,0.992 ± 0.036
same,IRF reporter,[2]; agonist: LPS 0.1 ug/mL,1.37 ± 0.18
same,IRF reporter,[2]; agonist: MPLA […],1.07 ± 0.2
same,viability score,[3],1.01 (active)
COc1ccc(-c2[nH]c(-c3cccc(OC)c3)nc2SCC(=O)NC2CCCC2)cc1,NF-kB reporter,[1]; [4],0.849 ± 0.074
same,NF-kB reporter,[1]; agonist: LPS 0.1 ug/mL,1.13 ± 0.056
same,NF-kB reporter,[1]; agonist: MPLA […],1.91 ± 0.15
same,IRF reporter,[2]; agonist: 3'3'-cGAMP 10 ug/mL,0.438 ± 0.026
same,IRF reporter,[2]; agonist: LPS 0.1 ug/mL,0.824 ± 0.044
same,IRF reporter,[2]; agonist: MPLA […],1.85 ± 0.14
same,viability score,[3],1 (active)
Clc1ccc2c(c1)CCc1cccnc1C2=C1CCNCC1,NF-kB reporter,[1]; [4],0.345 ± 0.04
same,NF-kB reporter,[1]; agonist: LPS 0.1 ug/mL,0.654 ± 0.052
same,NF-kB reporter,[1]; agonist: MPLA […],0.814 ± 0.048
same,IRF reporter,[2]; agonist: 3'3'-cGAMP 10 ug/mL,0.505 ± 0.026
same,IRF reporter,[2]; agonist: LPS 0.1 ug/mL,0.81 ± 0.14
same,IRF reporter,[2]; agonist: MPLA […],0.754 ± 0.15
same,viability score,[3],0.36 (inactive)
CC1CC(=O)C2=C(C1)OC(N)=C(C#N)C2c1cccc2ccccc12 (stereo unspecified),NF-kB reporter,[1]; [4],1.04 ± 0.059
same,NF-kB reporter,[1]; agonist: LPS 0.1 ug/mL,1.06 ± 0.065
same,NF-kB reporter,[1]; agonist: MPLA […],1.03 ± 0.11
same,IRF reporter,[2]; agonist: 3'3'-cGAMP 10 ug/mL,0.988 ± 0.033
same,IRF reporter,[2]; agonist: LPS 0.1 ug/mL,1.26 ± 0.088
same,IRF reporter,[2]; agonist: MPLA […],1.24 ± 0.14
same,viability score,[3],1 (active)
OCCN(CCO)CC(O)Cn1c2ccc(Cl)cc2c2cc(Cl)ccc21 (stereo unspecified),NF-kB reporter,[1]; [4],0.232 ± 0.013
same,NF-kB reporter,[1]; agonist: LPS 0.1 ug/mL,0.503 ± 0.042
same,NF-kB reporter,[1]; agonist: MPLA […],0.407 ± 0.024
same,IRF reporter,[2]; agonist: 3'3'-cGAMP 10 ug/mL,0.695 ± 0.032
same,IRF reporter,[2]; agonist: LPS 0.1 ug/mL,2.78 ± 0.18
same,IRF reporter,[2]; agonist: MPLA […],1.52 ± 0.18
same,viability score,[3],0.0946 (inactive)
Cc1cccc(OCCn2cc(C=Nn3cnnc3)c3ccccc32)c1,NF-kB reporter,[1]; [4],1.4 ± 0.11
same,NF-kB reporter,[1]; agonist: LPS 0.1 ug/mL,1.12 ± 0.095
same,NF-kB reporter,[1]; agonist: MPLA […],1.31 ± 0.13
same,IRF reporter,[2]; agonist: 3'3'-cGAMP 10 ug/mL,0.992 ± 0.059
same,IRF reporter,[2]; agonist: LPS 0.1 ug/mL,1.23 ± 0.11
same,IRF reporter,[2]; agonist: MPLA […],1.5 ± 0.24
same,viability score,[3],0.975 (active)
O=C(O)c1cc(O)c2ccccc2n1,NF-kB reporter,[1]; [4],1.23 ± 0.3
same,NF-kB reporter,[1]; agonist: LPS 0.1 ug/mL,1.13 ± 0.11
same,NF-kB reporter,[1]; agonist: MPLA […],1 ± 0.064
same,IRF reporter,[2]; agonist: 3'3'-cGAMP 10 ug/mL,1.01 ± 0.057
same,IRF reporter,[2]; agonist: LPS 0.1 ug/mL,1.21 ± 0.14
same,IRF reporter,[2]; agonist: MPLA […],1.38 ± 0.14
same,viability score,[3],0.991 (active)
C(#Cc1ccc(C=Nc2nccs2)cc1)c1ccccc1,NF-kB reporter,[1]; [4],0.714 ± 0.18
same,NF-kB reporter,[1]; agonist: LPS 0.1 ug/mL,0.935 ± 0.17
same,NF-kB reporter,[1]; agonist: MPLA […],0.892 ± 0.1
same,IRF reporter,[2]; agonist: 3'3'-cGAMP 10 ug/mL,0.176 ± 0.029
same,IRF reporter,[2]; agonist: LPS 0.1 ug/mL,1.09 ± 0.16
same,IRF reporter,[2]; agonist: MPLA […],1.15 ± 0.17
same,viability score,[3],0.997 (active)
COC(=O)C1=C(C)NC(C)=C(C(=O)OC)C1c1ccccc1[N+](=O)[O-],NF-kB reporter,[1]; [4],1.27 ± 0.1
same,NF-kB reporter,[1]; agonist: LPS 0.1 ug/mL,1.33 ± 0.073
same,NF-kB reporter,[1]; agonist: MPLA […],1.82 ± 0.17
same,IRF reporter,[2]; agonist: 3'3'-cGAMP 10 ug/mL,0.374 ± 0.017
same,IRF reporter,[2]; agonist: LPS 0.1 ug/mL,0.585 ± 0.035
same,IRF reporter,[2]; agonist: MPLA […],0.414 ± 0.038
same,viability score,[3],0.907 (active)
C=C1C(=O)O[C@@H]2[C@H]3O[C@]3(C)CC/C=C(\C)CC[C@@H]12 [Prestw-550],NF-kB reporter,[1]; [4],0.314 ± 0.019
same,NF-kB reporter,[1]; agonist: LPS 0.1 ug/mL,0.312 ± 0.036
same,NF-kB reporter,[1]; agonist: MPLA […],0.108 ± 0.0071
same,IRF reporter,[2]; agonist: 3'3'-cGAMP 10 ug/mL,0.0909 ± 0.0037
same,IRF reporter,[2]; agonist: LPS 0.1 ug/mL,0.0437 ± 0.0043
same,IRF reporter,[2]; agonist: MPLA […],0.0367 ± 0.005
same,viability score,[3],0.495 (inactive)
O=C(c1ccc(F)c(F)c1Nc1ccc(I)cc1F)N1CC(O)([C@@H]2CCCCN2)C1,NF-kB reporter,[1]; [4],0.155 ± 0.0087
same,NF-kB reporter,[1]; agonist: LPS 0.1 ug/mL,0.0529 ± 0.0032
same,NF-kB reporter,[1]; agonist: MPLA […],0.123 ± 0.012
same,IRF reporter,[2]; agonist: 3'3'-cGAMP 10 ug/mL,0.871 ± 0.029
same,IRF reporter,[2]; agonist: LPS 0.1 ug/mL,4.08 ± 0.27
same,IRF reporter,[2]; agonist: MPLA […],1.81 ± 0.16
same,viability score,[3],0.0873 (inactive)
O=C(C=Cc1ccc(O)cc1)c1ccc(O)cc1O,NF-kB reporter,[1]; [4],1.33 ± 0.36
same,NF-kB reporter,[1]; agonist: LPS 0.1 ug/mL,1.09 ± 0.054
same,NF-kB reporter,[1]; agonist: MPLA […],1.74 ± 0.12
same,IRF reporter,[2]; agonist: 3'3'-cGAMP 10 ug/mL,0.305 ± 0.012
same,IRF reporter,[2]; agonist: LPS 0.1 ug/mL,0.966 ± 0.1
same,IRF reporter,[2]; agonist: MPLA […],0.81 ± 0.13
same,viability score,[3],0.979 (active)
